In all, about 25,000 sequences were measured (“ln(normalized median fluorescence intensity)”: median about 6.7, highest 2% from about 10 on). This is one part of a sample in which the highest values are shown more often than they occur.
These sequences were tested on PfHDP1 homeodomain (GST-tagged) (assay: gcPBM binding intensity (ln(normalized median fluorescence intensity)); higher = stronger DNA binding).
Procedure, shortened: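 After 1 h on an Agilent 4 × 180k array of primer-extended double-stranded 36-bp intergenic genomic probes and negative controls, bound GST-tagged P. falciparum DNA-binding domains were detected with Alexa488 anti-GST antibody and scanned at 488 nm. The domains had been expressed in E. coli, and binding took place in 1× PBS with 1% milk, 0.2 mg/ml BSA, 0.5% salmon testes DNA and 0.03% Triton X-100. Binding intensity is the highest Masliner-normalised natural-log median intensity across replicate spots of either probe orientation.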

Question: How did the “gcPBM binding intensity (ln)” value turn out when “AATTTTTTATATGTCACACATTTGTTATTATTATTA [CACACA_site4197]” was run?
Answer: 6.51

Question: TTTTTTTGTTAAAAGGTGCTAATATATATAAGTGCT was tested. Which “gcPBM binding intensity (ln)” value did it give?
Answer: 6.62

Question: Which “gcPBM binding intensity (ln)” value does the source give for “ACCACATTTTTTTTTGCATGTTGTTTAAAAAAAGGC [TGCATGCA_site137]” here?
Answer: 6.74

Question: Which “gcPBM binding intensity (ln)” value does the source give for “AACAACTATTAATTTACACACATGTATATATTTTAC [CACACA_site3116]” here?
Answer: 6.82

Question: “TTTTTTTCTTCTTTTCTCTTAAAAATATTGAATATT [CACACA_negctrl_site1762]” was tested. Which “gcPBM binding intensity (ln)” value did it give?
Answer: 6.28

Question: Which “gcPBM binding intensity (ln)” value does the source give for “TTTTTATATATATGTATAAATATTTTTTCTATTTAT [XGTACX_negctrl_site606]” here?
Answer: 6.46

Question: With “AAAATTAATGTTGGTTGTACAAAAATTAAATATGGT [XGTACX_site66]” as the sequence, how does the “gcPBM binding intensity (ln)” value read?
Answer: 6.85

Question: For “ATTTTGTGCGCACACACATGCAAAAAGAAATATGAT [TGCATGCA_site261]”, which “gcPBM binding intensity (ln)” value is on record?
Answer: 10.5

Question: With “ATACATATATATGTGTGTACATATGTGTATACATTT [XGTACX_site6544]” as the sequence, how does the “gcPBM binding intensity (ln)” value read?
Answer: 6.84

Question: For “ACAAAACTTTTAAGAACACACAAAAATGTACTATCG [CACACA_site7245]”, which “gcPBM binding intensity (ln)” value is on record?
Answer: 6.17

Question: Which “gcPBM binding intensity (ln)” value does the source give for TTTTTTTTCTATGTGGTGCACATTATTTTTTTTTTT here?
Answer: 9.27

Question: With “ATATGTATTTATATATGTTTGATTTTTTTTTTTTTT [TGCATGCA_negctrl_site506]” as the sequence, how does the “gcPBM binding intensity (ln)” value read?
Answer: 6.23

Question: “AATCATATTAGTATGGTGCAATATATATATAAATAT [GTGCAC_site9800]” was tested. Which “gcPBM binding intensity (ln)” value did it give?
Answer: 10.5

Question: For “TATGCACACAATATATGTACTTATATATTTTAAAAA [XGTACX_site5482]”, which “gcPBM binding intensity (ln)” value is on record?
Answer: 9.96

Question: Which “gcPBM binding intensity (ln)” value does the source give for “CTTATATTAATTATTACACACATATTTATAAATGCA [CACACA_site6501]” here?
Answer: 6.66

Question: For TGTATTCTCTTAGTAGTGCATTTGAAGATTATATAA, which “gcPBM binding intensity (ln)” value is on record?
Answer: 8.81

Question: “TCAATTAGACGAAAATGTACATATGTATATATTTTT [XGTACX_site5027]” was tested. Which “gcPBM binding intensity (ln)” value did it give?
Answer: 6.25

Question: For “AATTGTTAATGGTACGAACACACATATAAAGATGCA [CACACA_site2043]”, which “gcPBM binding intensity (ln)” value is on record?
Answer: 6.76

Question: How did the “gcPBM binding intensity (ln)” value turn out when “TTTGATCGATGGATTTAACACACAAAAAAAAAAAAA [CACACA_site9279]” was run?
Answer: 6.32

Question: How did the “gcPBM binding intensity (ln)” value turn out when “TATTTCAAATGTTATGTGCACATATTAATCCTACTT [GTGCAC_site9738]” was run?
Answer: 10.7

Question: For “TAATAAATCAAATGCACACACACAAAAAAAAAAAAA [CACACA_site161]”, which “gcPBM binding intensity (ln)” value is on record?
Answer: 10

Question: How did the “gcPBM binding intensity (ln)” value turn out when “CTTTTTTTAATATGCACACATATATTTTATATATTA [CACACA_site2077]” was run?
Answer: 10.3

Question: “TTATATTTTCAGAATAGTACACATATATACATATAT [XGTACX_site2519]” was tested. Which “gcPBM binding intensity (ln)” value did it give?
Answer: 6.46

Question: For “TATTAAACTGGACACACACACACACCCATATATAAA [CACACA_site4579]”, which “gcPBM binding intensity (ln)” value is on record?
Answer: 6.93

Question: How did the “gcPBM binding intensity (ln)” value turn out when “AATTAATAAAAAAGGTGTACAGTAAATGCAATAATC [XGTACX_site7956]” was run?
Answer: 8.08

Question: “ATAATATTTAGGTGTGCACACAAACATACATATATA [CACACA_site9120]” was tested. Which “gcPBM binding intensity (ln)” value did it give?
Answer: 10.9

Question: With “TATTATAATATTTATACACACATAATTTTGATAAAT [CACACA_site583]” as the sequence, how does the “gcPBM binding intensity (ln)” value read?
Answer: 6.45

Question: How did the “gcPBM binding intensity (ln)” value turn out when “AGGAAAATTATGAATGGTACAGAATATATTAGGAGA [XGTACX_site6282]” was run?
Answer: 7.46

Question: How did the “gcPBM binding intensity (ln)” value turn out when “GTGCAAAATATTTTTACACACAAATTCTTACAACAG [CACACA_site7556]” was run?
Answer: 7.77

Question: “ACATGTCAAACATTTGCACACAAAAAAATAAAAATT [CACACA_site691]” was tested. Which “gcPBM binding intensity (ln)” value did it give?
Answer: 10.2

Question: “TTCTTTTTTTTTAAAACAAACAAACAAACAAACAAA [CACACA_negctrl_site832]” was tested. Which “gcPBM binding intensity (ln)” value did it give?
Answer: 6.6

Question: “ATTTATATTACCCTTGCATGTAGGTGCAATTTTTTT [TGCATGCA_site757]” was tested. Which “gcPBM binding intensity (ln)” value did it give?
Answer: 10.5

Question: For “TATAACAAGTTATAAAGTACAAATGTTGAATTTTAT [XGTACX_site4673]”, which “gcPBM binding intensity (ln)” value is on record?
Answer: 6.07

Question: Which “gcPBM binding intensity (ln)” value does the source give for “TTAACATCAAAATATGCACACAAACAATTAGCGGTA [CACACA_site8801]” here?
Answer: 9.76

Question: For “ACATTGCACCCGTGCACACATAGAAAAATAATTCTT [CACACA_site409]”, which “gcPBM binding intensity (ln)” value is on record?
Answer: 10.3

Question: For “TATCTTACTTTTTGCACACACTAATATTATTGTTTA [CACACA_site4990]”, which “gcPBM binding intensity (ln)” value is on record?
Answer: 11.1

Question: How did the “gcPBM binding intensity (ln)” value turn out when “AGAACTTTTAATGGATGTACAGTTATTTTATTATTT [XGTACX_site6226]” was run?
Answer: 6.12

Question: How did the “gcPBM binding intensity (ln)” value turn out when “TTTTTTTTTCTGTATACACACAAAATTTATTTTTTA [CACACA_site2873]” was run?
Answer: 6.68

Question: “CTATATATTTTTCATTGTACACAAATTAAAGAAAAA [XGTACX_site8385]” was tested. Which “gcPBM binding intensity (ln)” value did it give?
Answer: 6.61

Question: TATATTTATATATTAGTGCACTTTTTGTTAATTTTT was tested. Which “gcPBM binding intensity (ln)” value did it give?
Answer: 10.3

Question: TCATAACAACTTTGTGTGCACATAAAACATGTATAT was tested. Which “gcPBM binding intensity (ln)” value did it give?
Answer: 11

Question: For “AGTAGTCTGGAGAAGAGTACACAGTATCTGGTAACA [XGTACX_site2032]”, which “gcPBM binding intensity (ln)” value is on record?
Answer: 6.02

Question: “TTCTTACACGTTTGCACACTAAAATATATATATATA [CACACA_site434]” was tested. Which “gcPBM binding intensity (ln)” value did it give?
Answer: 10.7

Question: With “TGTATTATATATACACAAATATTTATGTGTGTGTTT [XGTACX_negctrl_site475]” as the sequence, how does the “gcPBM binding intensity (ln)” value read?
Answer: 6.71

Question: With “AATATAAATAATTATACACACTTAATATATATATAC [CACACA_site5533]” as the sequence, how does the “gcPBM binding intensity (ln)” value read?
Answer: 6.53

Question: How did the “gcPBM binding intensity (ln)” value turn out when “CAGGTGCACTATATTACACACGCTTCTTTTTTTTTA [CACACA_site2069]” was run?
Answer: 11

Question: With “GTTTTTAATGTTTTGACATGCAATATTAAAAATAAT [TGCATGCA_site174]” as the sequence, how does the “gcPBM binding intensity (ln)” value read?
Answer: 6.57

Question: Which “gcPBM binding intensity (ln)” value does the source give for “AAAATGTGCATATTTGCACACTTCAATATATATATA [CACACA_site1791]” here?
Answer: 11.2

Question: For “ATATATATATATCAGAGTACATTCTTTAAAATATAT [XGTACX_site5915]”, which “gcPBM binding intensity (ln)” value is on record?
Answer: 8.7

Question: With “ATATTTTACATATTTGCACACATATATTTAAATACA [CACACA_site4628]” as the sequence, how does the “gcPBM binding intensity (ln)” value read?
Answer: 10.3

Question: Which “gcPBM binding intensity (ln)” value does the source give for “TTAATATAACTTTTTGCACACTTAATTTTTTTTTTT [CACACA_site3364]” here?
Answer: 10.2

Question: How did the “gcPBM binding intensity (ln)” value turn out when “TTTTTTTTTTATGAAAGTACATATGAAAAATACGAA [XGTACX_site3451]” was run?
Answer: 6.53

Question: For “ATGCATATGTTTATTGCACACACCAAAAAGAAAACA [CACACA_site403]”, which “gcPBM binding intensity (ln)” value is on record?
Answer: 9.25

Question: How did the “gcPBM binding intensity (ln)” value turn out when “CACATATACTTCTGTGCACACGAATATTTTTCTTCT [CACACA_site1408]” was run?
Answer: 11.2

Question: With “AAATACTGTAAAAAAGCATGCCACTAATAATAATTA [TGCATGCA_site759]” as the sequence, how does the “gcPBM binding intensity (ln)” value read?
Answer: 6.33

Question: “TATATTAAAAAAAAATGTACACATATATATATATAT [XGTACX_site4524]” was tested. Which “gcPBM binding intensity (ln)” value did it give?
Answer: 9.21

Question: For “TTACATAATATATGTACACACGCAAATACTTAGAAT [CACACA_site320]”, which “gcPBM binding intensity (ln)” value is on record?
Answer: 6.63

Question: How did the “gcPBM binding intensity (ln)” value turn out when “GGAGGTTGTTATAAAAGTACAAAAAGTTGCAATTTT [XGTACX_site7351]” was run?
Answer: 10.7

Question: “TCATATGTATAAATTAGTACATATTTAATGGATATA [XGTACX_site3298]” was tested. Which “gcPBM binding intensity (ln)” value did it give?
Answer: 6.26

Question: Which “gcPBM binding intensity (ln)” value does the source give for “AAATAAAATTATAATACATGCATACATACATATATA [TGCATGCA_site69]” here?
Answer: 6.3

Question: With “AATATATATTTATAAACACACACCAAAATTTGTGCT [CACACA_site3091]” as the sequence, how does the “gcPBM binding intensity (ln)” value read?
Answer: 6.82

Question: For “TCATATATCCTTATCACACATATAATAAATTCCCTT [CACACA_site4457]”, which “gcPBM binding intensity (ln)” value is on record?
Answer: 6.59

Question: With “ATGTATGCAAAAATGGTGCATATTAAATGTATAACA [GTGCAC_site9722]” as the sequence, how does the “gcPBM binding intensity (ln)” value read?
Answer: 10.5

Question: Which “gcPBM binding intensity (ln)” value does the source give for “TACAATTTAAAACACACACACAATAATACATATATA [CACACA_site1251]” here?
Answer: 6.89

Question: With “ATTCTATTCTCCTTCACACACAAAAATATTTCATCA [CACACA_site2360]” as the sequence, how does the “gcPBM binding intensity (ln)” value read?
Answer: 6.98

Question: “TTTTGAAGTAATACATGTACTTAAATTACTAAAAAA [XGTACX_site1955]” was tested. Which “gcPBM binding intensity (ln)” value did it give?
Answer: 6.04
